The record followed here is PubChem BioAssay.

Assay [1] is described as follows: small molecules captured by biotinylated probe aFSTL3 – biochemical, small-molecule microarray, fluorescence 635/667, stem cell growth factor project, primary screen (AID 1064).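 Note: measures binding of the biotinylated anti-FSTL3 antibody to printed compounds.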 To be noted: higher = more signal.
Assay [2] in a line: binders from COS7 lysate, DM2A8 probe, primary screen, torsin A project, cell lysate, small-molecule microarray, fluorescence 635/667 (AID 1065). Particulars: higher = more signal, COS7 lysate expressing mutant human TOR1A.
Assay [3] in a line: small molecules captured by biotinylated probe aFGF2 – biochemical, small-molecule microarray, fluorescence 635/667, stem cell growth factor project, primary screen (AID 1067).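 Note: measures binding of biotinylated aFGF2 protein to printed compounds on slides; z-score merges feature fluorescence and signal-to-noise across triplicate slides.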 To be noted: higher = more signal.
The nature of assay [4]: small molecules captured by biotinylated probe aFGF10 – biochemical, small-molecule microarray, fluorescence 635/667, stem cell growth factor project, primary screen (AID 1071).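 Note: score merges 667 nm spot intensity and signal to noise from triplicate slides.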 Particulars: higher = more signal.
The target in assay [5] is Neurogenic locus notch homolog protein 2 (Homo sapiens) (UniProt Q04721). Nature of the assay: small molecules binding Notch2 protein – biochemical, small-molecule microarray, 635 nm fluorescence, stem cell growth factors, primary screen (AID 1073). Particulars: higher = more signal.
Neurogenic locus notch homolog protein 2 (Homo sapiens), sequence (Q04721 whole entry, looked up, canonical isoform): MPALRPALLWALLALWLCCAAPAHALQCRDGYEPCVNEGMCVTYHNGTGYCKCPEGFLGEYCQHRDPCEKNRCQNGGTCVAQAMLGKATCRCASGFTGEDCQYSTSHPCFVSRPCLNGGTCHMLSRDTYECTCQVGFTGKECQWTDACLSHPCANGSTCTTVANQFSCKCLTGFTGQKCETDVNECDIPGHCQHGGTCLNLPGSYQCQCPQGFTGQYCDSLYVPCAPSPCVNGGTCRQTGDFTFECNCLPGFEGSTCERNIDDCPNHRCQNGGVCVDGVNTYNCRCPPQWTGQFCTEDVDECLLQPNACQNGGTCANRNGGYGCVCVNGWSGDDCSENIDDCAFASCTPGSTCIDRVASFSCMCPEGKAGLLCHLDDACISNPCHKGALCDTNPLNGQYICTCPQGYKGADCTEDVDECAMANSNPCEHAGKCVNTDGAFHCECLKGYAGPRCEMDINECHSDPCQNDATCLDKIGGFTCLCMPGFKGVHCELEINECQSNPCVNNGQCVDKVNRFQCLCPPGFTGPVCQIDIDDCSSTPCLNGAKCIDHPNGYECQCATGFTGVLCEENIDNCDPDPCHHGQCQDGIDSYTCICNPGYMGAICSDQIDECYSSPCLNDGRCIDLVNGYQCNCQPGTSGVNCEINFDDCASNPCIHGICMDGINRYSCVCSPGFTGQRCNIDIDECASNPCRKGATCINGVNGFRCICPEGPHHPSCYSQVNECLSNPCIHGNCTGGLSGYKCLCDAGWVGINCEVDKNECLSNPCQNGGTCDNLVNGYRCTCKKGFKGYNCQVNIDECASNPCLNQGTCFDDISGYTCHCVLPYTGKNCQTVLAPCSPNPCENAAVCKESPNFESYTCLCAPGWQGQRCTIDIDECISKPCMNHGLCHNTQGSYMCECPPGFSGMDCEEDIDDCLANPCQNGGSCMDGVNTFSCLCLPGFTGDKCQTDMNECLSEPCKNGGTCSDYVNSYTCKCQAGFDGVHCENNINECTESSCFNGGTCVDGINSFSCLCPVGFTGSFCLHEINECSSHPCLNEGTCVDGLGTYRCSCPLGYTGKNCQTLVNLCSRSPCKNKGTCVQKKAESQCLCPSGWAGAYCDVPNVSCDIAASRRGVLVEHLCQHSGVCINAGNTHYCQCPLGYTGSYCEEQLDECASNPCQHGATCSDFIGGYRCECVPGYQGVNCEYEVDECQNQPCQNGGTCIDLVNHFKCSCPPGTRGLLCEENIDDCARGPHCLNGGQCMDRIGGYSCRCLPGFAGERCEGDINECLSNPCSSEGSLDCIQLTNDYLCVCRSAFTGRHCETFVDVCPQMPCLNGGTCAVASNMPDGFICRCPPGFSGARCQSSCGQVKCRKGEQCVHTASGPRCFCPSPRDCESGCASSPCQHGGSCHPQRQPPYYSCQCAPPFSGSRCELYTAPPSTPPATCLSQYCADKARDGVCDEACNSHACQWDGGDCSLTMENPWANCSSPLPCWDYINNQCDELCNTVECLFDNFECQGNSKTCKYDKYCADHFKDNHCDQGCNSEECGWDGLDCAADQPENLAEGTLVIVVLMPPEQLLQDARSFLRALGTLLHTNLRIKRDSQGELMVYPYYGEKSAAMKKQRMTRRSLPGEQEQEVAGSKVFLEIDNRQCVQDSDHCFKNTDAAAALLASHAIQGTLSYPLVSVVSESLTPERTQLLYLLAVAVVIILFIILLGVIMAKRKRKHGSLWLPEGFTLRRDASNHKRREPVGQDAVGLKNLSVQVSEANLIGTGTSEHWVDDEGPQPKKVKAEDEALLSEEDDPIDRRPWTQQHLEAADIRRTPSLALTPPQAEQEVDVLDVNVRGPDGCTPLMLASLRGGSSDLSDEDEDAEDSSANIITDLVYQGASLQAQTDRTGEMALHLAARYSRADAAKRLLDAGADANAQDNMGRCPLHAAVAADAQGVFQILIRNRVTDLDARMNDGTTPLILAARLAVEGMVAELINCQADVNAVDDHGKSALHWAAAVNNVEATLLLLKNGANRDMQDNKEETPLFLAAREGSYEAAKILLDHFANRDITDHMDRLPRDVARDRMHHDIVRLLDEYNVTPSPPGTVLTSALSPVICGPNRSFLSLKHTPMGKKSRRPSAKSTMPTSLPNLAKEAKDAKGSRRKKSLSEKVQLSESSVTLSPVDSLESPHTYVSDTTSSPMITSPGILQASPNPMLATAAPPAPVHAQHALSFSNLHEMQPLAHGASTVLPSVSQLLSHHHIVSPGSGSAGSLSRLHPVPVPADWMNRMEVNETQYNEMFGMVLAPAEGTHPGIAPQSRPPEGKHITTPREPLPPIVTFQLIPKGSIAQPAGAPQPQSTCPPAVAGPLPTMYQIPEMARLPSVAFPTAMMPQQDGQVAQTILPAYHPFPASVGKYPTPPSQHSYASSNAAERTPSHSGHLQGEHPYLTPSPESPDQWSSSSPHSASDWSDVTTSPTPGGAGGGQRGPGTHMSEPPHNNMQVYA
Assay [6] concerns the target Pro-neuregulin-1, membrane-bound isoform (Homo sapiens) (UniProt Q02297). Nature of the assay: small molecules binding neuregulin-1 protein – biochemical, small-molecule microarray, fluorescence 635/667, psychiatric disease protein project, primary screen (AID 1075).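 Note: score combines 667 nm spot fluorescence with signal to noise.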 To be noted: NRG1 binding, 635 nm fluorescence, higher = more signal.
In assay [7] the test system is Neuregulin-1 EGF-like domain. Nature of the assay: small molecules binding NRG1 EGF domain – biochemical, small-molecule microarray, 635 nm fluorescence, primary screen (AID 1081).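 Note: binding of the protein to compounds printed on small-molecule microarray slides.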 To be noted: higher = more signal.
The nature of assay [8]: FRG1 expression reporter modulators in myotubes – cell-based, C2C12 myotubes, firefly/Renilla luciferase, luminescence, FRG1 inhibition for FSHD, primary screen (AID 1084). To be noted: FRG1 promoter luciferase, higher = more signal, called active from +8 up or from −8 down.
Assay [9] in a line: small molecules captured by biotinylated probe aFST – biochemical, small-molecule microarray, fluorescence 635/667, stem cell growth factor project, primary screen (AID 1086).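 Note: score merges 667 nm fluorescence with signal-to-noise of each printed compound spot.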 Particulars: higher = more signal.
The nature of assay [10]: binders of probe aHhip on microarray, primary screen, stem cell growth factor project, biochemical, small-molecule microarray, fluorescence 635/667 (AID 1087).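 Note: score merges spot fluorescence at 667nm with spot signal to noise ratio.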 Particulars: higher = more signal.
Assay [11] relates to PRMT1 (protein arginine N-methyltransferase 1). Nature of the assay: small molecules binding arginine methyltransferase PRMT1 – biochemical, small-molecule microarray, 635 nm fluorescence, primary screen (AID 1088).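 Note: binding of Prmt1 protein to compounds spotted on small-molecule microarray slides.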 To be noted: higher = more signal.
Assay [12] is described as follows: growth effects on S. cerevisiae YJM789 – YJM789 clinical isolate, OD600, 24 h, basal, primary screen (AID 1089).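 Note: growth of clinical yeast isolate S. cerevisiae YJM 789 seeded 1000 cells per well; test concentration not given here.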 Particulars: higher = more signal, called active from +8 up or from −8 down.
Assay [13] is described as follows: S. pombe growth modifiers, basal conditions – strain 972, OD600, 24 h, no modulator, primary screen (AID 1090).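 Note: basal condition with compound alone and no growth modifier present; test concentration not given here.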 To be noted: S. pombe 972 growth, higher = more signal, called active from +8 up or from −8 down.
The nature of assay [14]: budding yeast growth modifiers under rapamycin – strain BY4716, OD600, 96 h, primary screen (AID 1091). Note: test concentration not given here. Particulars: S. cerevisiae BY4716 + rapamycin, higher = more signal, called active from +8 up or from −8 down.
The target of assay [15] is Torsin-1A-interacting protein 2 (Homo sapiens) (UniProt Q8NFQ8). Nature of the assay: small molecules binding lysate-expressed LULL1 – cell lysate, human LULL1 lysate, 635/667 nm fluorescence, primary screen (AID 1092).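 Note: probe is lysate of COS7 cells overexpressing human LULL1; score merges per-feature 667 nm fluorescence with signal-to-noise.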 Particulars: small-molecule microarray, hLULL1 lysate binding, 635 nm fluorescence; higher = more signal.
A short description of assay [16]: optical density change of DRC41 E. coli – strain DRC41, OD650, 24 h, E. coli filamentation project, primary screen (AID 1093).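 Note: MC1000 strain lacking acrAB efflux and sulA so SOS filamentation is blocked; test concentration not given here.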 Particulars: E. coli DRC41 growth, higher = more signal, called active from +8 up or from −8 down.
Assay [17] is described as follows: probe aLefty2 binding to arrayed compounds – biochemical, biotinylated probe, 635/667 nm fluorescence, primary screen (AID 1094).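 Note: score merges spot fluorescence near 667 nm with spot signal-to-noise ratio.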 Particulars: small-molecule microarray, higher = more signal.
For assay [18], the system named is Noggin (protein binding on small-molecule microarray). Nature of the assay: small molecules binding Noggin protein – biochemical, 635/667 nm fluorescence, primary screen (AID 1095).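 Note: score merges 667 nm feature fluorescence with signal to noise over triplicate slides.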 To be noted: 635 nm fluorescence, higher = more signal.
In assay [19] the target is Neurogenic locus notch homolog protein 3 (Homo sapiens) (UniProt Q9UM47). Nature of the assay: small molecules binding NOTCH3 protein – biochemical, 635/667 nm fluorescence, primary screen (AID 1096). Particulars: small-molecule microarray, 635 nm fluorescence, higher = more signal.
Neurogenic locus notch homolog protein 3 (Homo sapiens), sequence (Q9UM47 whole entry, looked up): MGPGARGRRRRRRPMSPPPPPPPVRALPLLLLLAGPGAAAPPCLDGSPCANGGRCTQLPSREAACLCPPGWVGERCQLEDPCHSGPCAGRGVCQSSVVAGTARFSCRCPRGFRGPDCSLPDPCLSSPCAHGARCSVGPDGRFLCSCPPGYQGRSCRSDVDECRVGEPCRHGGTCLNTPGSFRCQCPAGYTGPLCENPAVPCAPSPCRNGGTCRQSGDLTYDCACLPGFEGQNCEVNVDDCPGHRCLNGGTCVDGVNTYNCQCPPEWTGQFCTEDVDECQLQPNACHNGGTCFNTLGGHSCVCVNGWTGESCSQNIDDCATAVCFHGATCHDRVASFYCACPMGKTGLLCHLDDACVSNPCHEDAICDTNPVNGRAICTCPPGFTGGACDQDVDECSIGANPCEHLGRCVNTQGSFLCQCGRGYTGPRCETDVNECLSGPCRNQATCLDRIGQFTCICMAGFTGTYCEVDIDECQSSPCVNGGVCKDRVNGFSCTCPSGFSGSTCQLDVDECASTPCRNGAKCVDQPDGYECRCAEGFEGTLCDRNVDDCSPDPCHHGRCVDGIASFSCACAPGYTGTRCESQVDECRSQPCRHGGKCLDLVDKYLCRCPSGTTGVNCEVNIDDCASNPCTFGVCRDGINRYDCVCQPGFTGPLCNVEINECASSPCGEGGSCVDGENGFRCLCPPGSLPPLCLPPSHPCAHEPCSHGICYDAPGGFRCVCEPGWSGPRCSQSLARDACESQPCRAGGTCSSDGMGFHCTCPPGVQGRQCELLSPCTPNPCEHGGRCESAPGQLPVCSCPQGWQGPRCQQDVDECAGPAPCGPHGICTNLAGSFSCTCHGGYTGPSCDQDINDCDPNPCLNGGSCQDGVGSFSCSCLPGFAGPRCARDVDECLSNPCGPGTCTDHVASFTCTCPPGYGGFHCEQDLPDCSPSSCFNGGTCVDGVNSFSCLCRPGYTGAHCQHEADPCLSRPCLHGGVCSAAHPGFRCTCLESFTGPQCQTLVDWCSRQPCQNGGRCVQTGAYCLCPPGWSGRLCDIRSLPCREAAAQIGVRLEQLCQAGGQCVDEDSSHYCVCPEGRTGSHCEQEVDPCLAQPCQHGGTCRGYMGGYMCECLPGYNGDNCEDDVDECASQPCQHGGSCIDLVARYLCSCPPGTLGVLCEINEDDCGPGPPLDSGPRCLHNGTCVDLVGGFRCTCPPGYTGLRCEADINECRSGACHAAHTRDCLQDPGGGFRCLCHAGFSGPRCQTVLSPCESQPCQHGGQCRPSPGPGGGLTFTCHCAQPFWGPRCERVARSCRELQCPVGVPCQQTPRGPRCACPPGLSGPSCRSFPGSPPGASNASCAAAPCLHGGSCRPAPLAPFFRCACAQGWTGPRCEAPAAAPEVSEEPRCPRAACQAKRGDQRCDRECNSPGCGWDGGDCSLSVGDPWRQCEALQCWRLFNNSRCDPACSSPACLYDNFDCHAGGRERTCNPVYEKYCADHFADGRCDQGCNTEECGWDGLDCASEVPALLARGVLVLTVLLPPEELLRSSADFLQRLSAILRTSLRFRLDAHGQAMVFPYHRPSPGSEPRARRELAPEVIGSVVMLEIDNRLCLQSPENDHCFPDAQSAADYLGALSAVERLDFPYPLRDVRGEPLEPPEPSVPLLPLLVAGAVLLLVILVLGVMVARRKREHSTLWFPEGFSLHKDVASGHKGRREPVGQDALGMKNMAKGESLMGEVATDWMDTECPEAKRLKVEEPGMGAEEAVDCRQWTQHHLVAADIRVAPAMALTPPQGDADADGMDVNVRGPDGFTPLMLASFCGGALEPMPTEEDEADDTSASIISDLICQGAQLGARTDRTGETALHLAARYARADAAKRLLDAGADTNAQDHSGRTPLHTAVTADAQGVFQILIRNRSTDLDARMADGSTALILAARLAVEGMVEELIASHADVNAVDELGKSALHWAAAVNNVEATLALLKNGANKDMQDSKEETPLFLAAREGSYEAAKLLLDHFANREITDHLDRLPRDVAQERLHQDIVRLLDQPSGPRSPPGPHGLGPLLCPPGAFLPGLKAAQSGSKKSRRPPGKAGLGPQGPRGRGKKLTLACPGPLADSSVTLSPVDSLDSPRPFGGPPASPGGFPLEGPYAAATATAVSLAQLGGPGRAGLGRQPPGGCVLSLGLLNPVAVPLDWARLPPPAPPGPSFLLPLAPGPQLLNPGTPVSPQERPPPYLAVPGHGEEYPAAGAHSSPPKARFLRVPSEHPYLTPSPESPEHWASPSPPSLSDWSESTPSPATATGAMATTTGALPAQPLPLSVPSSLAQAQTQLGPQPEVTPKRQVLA
A short description of assay [20]: probe aEGFR binding to arrayed compounds – biochemical, biotinylated probe, 635/667 nm fluorescence, primary screen (AID 1097).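 Note: probe is a biotinylated anti-EGFR antibody binding compounds printed on slides; score combines fluorescence near 667 nm and signal to noise of each spot.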 To be noted: small-molecule microarray, higher = more signal.

The source made the active and inactive calls.

As to `CCOC(=O)C1=C[C@@H](c2ccccc2)N(S(=O)(=O)c2ccc(C)cc2)[C@H]1c1ccccc1`, the composite z-score is 0.119 in assay [1]; -0.137 in [2]; -0.0659 in assay [3]; 0.21 in assay [4]; 0.917 in assay [5]; 0.442 in assay [6]. Also, the composite z-score in assay [7] was 0.296; in [9] it was 0.171; in [10], -0.0994; in assay [11], 0.712; in assay [15], 0.91; in [17], -0.0113. In addition, the composite z-score in assay [18] is 0.0762; in assay [19], 0.552; in assay [20], -0.112. For the same molecule, the z-score in [8] was -0.401 (inactive); in assay [12], -1.27 (inactive); in [13], 0.517 (inactive); in [14], 0.958 (inactive); in assay [16], 0.6 (inactive).
As to `CCOC(=O)C1=CCC(c2ccccc2)N(S(=O)(=O)c2ccc([N+](=O)[O-])cc2)C1` (stereo not given), the composite z-score in [1] was -0.239; in assay [2], -0.181; in [3], -0.112; in assay [4] it was 0.154; in assay [5] it was 1.17; in assay [6] it was -0.0979. In addition, the composite z-score in [7] is 0.549; in assay [9] it was 0.06; in assay [10] it was 0.0505; in assay [11] it was -0.411; in assay [15], 1.33; in assay [17], -0.0081. The composite z-score in assay [18] was -0.578; in [19], 0.0968; in assay [20], 0.0506. Further, the z-score in assay [8] is -0.877 (inactive); in assay [12] it was 0.687 (inactive); in assay [13] it was 0.668 (inactive); in [14], 1.25 (inactive); in assay [16] it was -0.319 (inactive).
As for `CN1C(=O)[C@@]2(Cc3ccccc3)N=C(c3ccc(OCCCO)cc3)O[C@H]2c2ccccc21`, the composite z-score in assay [1] stood at 0.331; in assay [2], 0.295; in [3], 0.0175; in assay [4], 0.261; in [5], 0.921; in [6], 0.501. Also, the composite z-score in [7] was 1.21; in [9], 0.511; in [10], -0.156; in assay [11] it was 1.56; in [15] it was 2.94; in assay [17] it was 0.109. The composite z-score is 0.955 in assay [18], 1 in assay [19] and -0.0982 in assay [20]. Moreover, the z-score in [8] is -2.02 (inactive); in assay [12], -1.28 (inactive); in [13], -4.11 (inactive); in assay [14], 0.843 (inactive); in assay [16] it was 0.291 (inactive).
Consider `C=C[C@@H](C)[C@@H](OC(=O)Nc1ccc(SC)cc1)c1ccc(OCCO)cc1`, for which the composite z-score in assay [1] is 0.004; in [2], 0.81; in assay [3] it was 0.0918; in assay [4] it was 0.447; in assay [5] it was -0.202; in assay [6] it was 1.41. Moreover, the composite z-score in assay [7] was 1.26; in [9], 0.051; in assay [10], 0.0373; in assay [11], 1.19; in assay [15] it was 1.92; in assay [17] it was -0.106. Moreover, the composite z-score stood at 0.172 in assay [18], 0.194 in assay [19] and 0.0348 in [20]. Further, the z-score in assay [8] was 10.5 (active); in assay [12], 0.222 (inactive); in assay [13], -1.58 (inactive); in [14] it was -0.31 (inactive); in assay [16], 1.41 (inactive).
For the molecule `C=C[C@@H](OC)[C@H](OC(=O)Nc1ccc(OC)cc1)c1ccc(OC)c(O)c1`, the composite z-score in assay [1] is 0.54; in assay [2], -0.998; in [3], -0.087; in assay [4] it was -0.624; in [5] it was -1.06; in assay [6], -0.401. Moreover, the composite z-score in [7] was 1.23; in assay [9], -0.857; in assay [10] it was 0.0505; in assay [11], -0.391; in [15], 1.04; in assay [17] it was -0.124. The composite z-score in assay [18] was -0.527; in [19] it was -0.449; in assay [20], -0.25. In addition, the z-score was 3.56 (inactive) in assay [8]; 0.239 (inactive) in [12]; -0.375 (inactive) in [13]; -0.901 (inactive) in assay [14]; 0.234 (inactive) in [16].
